The values below come from PubChem BioAssay AID602197 (NMMLSC, 2012).

This is one part of the list. Values without a mark were called inactive. Activity calls are given as the source filed them. No stated cut-off is given here; in the data, active means response above about 24%; inactive means the rest.

The assay can be described thus: yeast V-ATPase proton pumping modulators, confirmation, S. cerevisiae, pH-sensitive GFP, second cherry-pick (AID 602197).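 Further: plate controls were vehicle wells for no effect and positive control wells for full effect.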 The note with it: S. cerevisiae pHLuorin cytosolic pH, V-ATPase proton transport; at 10 µM; active compounds read high.
For the compound `COc1ccc2nc(N3CCN(C(=O)c4ccc([N+](=O)[O-])o4)CC3)sc2c1`, the response is 36% (active).

For the compound `CC1=NOC(=O)/C1=C\c1ccccc1`, the response was 30.5% (active).

Regarding `Cc1ccnc(SCC(=O)Nc2cccc(S(=O)(=O)N3CCOCC3)c2)n1`, the response is 0.72%.

Turning to `CNC(=O)c1csc(Cc2c(Cl)sc3ccc(Cl)cc23)n1`, the response was 2.33%.

With `Cc1cc(OC(=O)c2ccccc2)c([N+](=O)[O-])c(=O)[nH]1`, the response is 1.38%.

`O=C(O/N=C(/c1ccccc1)c1ccncc1)c1ccccc1[N+](=O)[O-]`: the response is 4.81%.

Regarding `CC1=NN(c2ccc(Cl)c(C(=O)O)c2)C(=O)/C1=C/c1ccc(-c2ccccc2[N+](=O)[O-])o1`, the response was 1.31%.

Turning to `CC(=O)N1CCC(N(C(=O)Nc2ccc(Cl)cc2)C(C)C)CC1`, the response is 2.59%.
